Source: PubChem BioAssay (Tox21)
Values without a mark were called inactive. Records with an inconclusive call do not appear. Entries that show only a call come without a potency. Active and inactive are the calls of the source. Calls come from the whole dose curve; as a rule, active = well fitted curve in the direction sought with a large enough effect in the repeat runs; inconclusive = weak or mixed curves; inactive = no such curve, though single readings can be large; an effect the other way counts as inactive or inconclusive.

What was measured:
[1] = qHTS RealTime-Glo MT Cell Viability Assay in HEK293 cells - 0 hour (AID 1224880); note: top concentration of the series differs between compounds; nearly all actives have a fitted effect of over 45% in size
Outline: (§1)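 Real-time viability in HEK293: signal arises when living cells convert a prosubstrate for NanoLuc in the medium, so luminescence tracks viable cell number. Compound (23 nL, DMSO) added 5 h post-seeding; kinetic reads at 0–40 h, 37 C.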

[2] = A CellTox Green Cytotoxicity Assay to monitor cytotoxicity in HEK293 cells - 32 hour (AID 1224881); note: nearly all actives have a fitted effect of over 40% in size
Outline: (§2)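 Cells (HEK293, 600/well) and dye reagent are dispensed together. After 5 h at 37 C, 23 nL compound is pinned in. Plates stay at 37 C for 40 h with fluorescence read at 0h, 8h, 16h, 24h, 32h and 40h.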

[3] = A CellTox Green Cytotoxicity Assay to monitor cytotoxicity in HepG2 cells - 0 hour (AID 1224882); note: nearly all actives have a fitted effect of over 35% in size
Outline: (§3)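 Cells and non-lytic dye reagent are dispensed together (600 HepG2 cells/well) and incubated 5 h before DMSO compound transfer. Kinetic fluorescence is then recorded in the same wells during 40 h at 37 C.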

[4] = A CellTox Green Cytotoxicity Assay to monitor cytotoxicity in HepG2 cells - 32 hour (AID 1224883); note: nearly all actives have a fitted effect of over 50% in size; note: potency is the fitted concentration of half-maximal effect
Outline: as §3

[5] = A CellTox Green Cytotoxicity Assay to monitor cytotoxicity in HEK293 cells - 8 hour (AID 1224884); note: nearly all actives have a fitted effect of over 35% in size
Outline: as §2

[6] = qHTS RealTime-Glo MT Cell Viability Assay in HepG2 cells - 16 hour (AID 1224885); note: nearly all actives have a fitted effect of over 50% in size
Outline: (§4)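 Tox21 10K library screened in qHTS format on HepG2 cells carrying RealTime-Glo reagents. Compounds were added after a 5 h preincubation, and the luminescent signal from continuous culture was measured repeatedly during 40 h treatment.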

[7] = qHTS RealTime-Glo MT Cell Viability Assay in HEK293 cells - 24 hour (AID 1224886); note: top concentration of the series differs between compounds; nearly all actives have a fitted effect of over 50% in size
Outline: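 Luminescence generated by NanoLuc from substrate produced by living HEK293 cells served as the viability signal. Each value reflects the reading at its stated time point during continuous 40 h compound exposure at 37 C.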

[8] = qHTS RealTime-Glo MT Cell Viability Assay in HEK293 cells - 8 hour (AID 1224887); note: top concentration of the series differs between compounds; nearly all actives have a fitted effect of over 50% in size
Outline: as §1

[9] = A CellTox Green Cytotoxicity Assay to monitor cytotoxicity in HEK293 cells - 16 hour (AID 1224888); note: nearly all actives have a fitted effect of over 35% in size
Outline: as §2

[10] = qHTS RealTime-Glo MT Cell Viability Assay in HepG2 cells - 0 hour (AID 1224889); note: nearly all actives have a fitted effect of over 50% in size
Outline: as §4

Row | SMILES | outcome [1] | Potency [2] | Potency [3] | Potency [4] | Potency [5] | outcome [6] | Potency [7] | Potency [8] | Potency [9] | Potency [10]
1 | Cc1c(C(=O)NCCO)[n+](=O)c2ccccc2n1[O-] | inactive | inactive | inactive | inactive | inactive | inactive | inactive | inactive | inactive | inactive
2 | Cc1c(N)cccc1N | inactive | inactive | inactive | inactive | inactive | inactive | inactive | inactive | inactive | –
3 | CN1CCC[C@@H]1Cc1c[nH]c2ccc(CCS(=O)(=O)c3ccccc3)cc12 | inactive | inactive | inactive | inactive | inactive | inactive | inactive | inactive | inactive | inactive
4 | O=c1[nH]cnc2c1ncn2[C@@H]1O[C@H](CO)[C@@H](O)[C@H]1O | inactive | inactive | inactive | inactive | inactive | inactive | inactive | inactive | inactive | inactive
5 | Nc1cccc(S(=O)(=O)O)c1 | inactive | inactive | inactive | inactive | inactive | inactive | inactive | inactive | inactive | inactive
6 | Cc1c[nH]c(=S)[nH]c1=O | inactive | inactive | inactive | inactive | inactive | inactive | inactive | inactive | inactive | –
7 | OCCN1CCN(CCO)CC1 | inactive | inactive | inactive | inactive | inactive | inactive | inactive | inactive | inactive | –
8 | CCc1nnc(NS(=O)(=O)c2ccc(N)cc2)s1 | inactive | inactive | inactive | inactive | inactive | inactive | inactive | inactive | inactive | inactive
9 | Cc1ccsc1C(=CCCN1CCC[C@@H](C(=O)O)C1)c1sccc1C | inactive | inactive | inactive | inactive | inactive | inactive | inactive | inactive | inactive | inactive
10 | COC(C)CCO (configuration not stated) | inactive | inactive | inactive | inactive | inactive | inactive | inactive | inactive | inactive | inactive
11 | NC1=NCC2c3ccccc3Cc3ccccc3N12 (configuration not stated) | inactive | inactive | inactive | inactive | inactive | inactive | inactive | inactive | inactive | –
12 | CC1(C)C(=O)N(Cl)C(=O)N1Br | inactive | inactive | inactive | inactive | inactive | inactive | inactive | inactive | inactive | inactive
13 | CC(C)c1ccccc1 | inactive | inactive | inactive | inactive | inactive | inactive | inactive | inactive | inactive | inactive
14 | CC(C)NCC(O)COc1ccc(CCOCC2CC2)cc1 (configuration not stated) | inactive | inactive | inactive | inactive | inactive | inactive | inactive | inactive | inactive | –
15 | CCN[C@H]1CN(CCCOC)S(=O)(=O)c2sc(S(N)(=O)=O)cc21 | inactive | inactive | inactive | inactive | inactive | – | – | inactive | inactive | –
16 | CC(C)CCCCCCc1ccc(OCCOCCO)cc1 | inactive | inactive | inactive | inactive | inactive | – | inactive | inactive | inactive | inactive
17 | O=S(=O)(O)C(F)(F)F | inactive | inactive | inactive | inactive | inactive | inactive | – | – | inactive | inactive
18 | O=CCCc1ccccc1 | inactive | inactive | inactive | inactive | inactive | – | – | inactive | inactive | inactive
19 | CN(CCCN1c2ccccc2CCc2ccccc21)CC(=O)c1ccc(Cl)cc1 | inactive | inactive | inactive | – | inactive | inactive | inactive | inactive | inactive | inactive
20 | CCCCNc1ccc(C(=O)OCCN(CC)CC)cc1 | inactive | inactive | inactive | inactive | inactive | inactive | – | inactive | inactive | inactive
21 | CCN(CC)CCNC(=O)COc1ccc(Cl)cc1 | inactive | inactive | inactive | – | inactive | – | inactive | inactive | inactive | inactive
22 | CC1=CC(=O)CC(C)(C)C1=O | inactive | inactive | inactive | inactive | inactive | – | inactive | inactive | inactive | inactive
23 | N#Cc1ccc(C(c2ccc(C#N)cc2)n2cncn2)cc1 | inactive | inactive | inactive | inactive | inactive | inactive | – | inactive | inactive | inactive
24 | O=C1CCCCCCCCCCC(=O)OCCO1 | inactive | inactive | inactive | 24.5 µM (active) | inactive | – | – | – | inactive | inactive
25 | CC/C=C\CCOC(=O)C(C)C | inactive | inactive | inactive | inactive | inactive | – | inactive | inactive | inactive | inactive
